Reference: PubChem BioAssay AID540256 (National Center for Advancing Translational Sciences (NCATS), 2011)
Hit rate of the full screen: of about 300,000 compounds, about 3,700 (1.2%) were called active. Roughly 20% stayed inconclusive and do not appear here. Many of the other results were omitted from the sample, so actives are more common in it than they were. Values without a mark were called inactive. Calls come from the whole dose curve; tested in HEK293 cells.

experiment: qHTS for Inhibitors of binding or entry into cells for Lassa Virus; conditions: Lassa virus pseudotype entry inhibition, cell reporter; series mostly up to 37.9 µM; activity change, negative = inhibition: at the top concentration; note: nearly all actives have a fitted effect of over 50% in size
% is set by controls: 0 for no effect and ±100 for the full control effect; potency is the fitted concentration of half-maximal effect.

Compound	activity change, negative = inhibition	Potency
COc1cccc(-c2n[nH]c3c2C(c2cccc(O)c2)N(C)C3=O)c1 (stereo unspecified)	-0.126% [at 46.1 µM]	
c1c2c(cc3sc(N4CCCCC4)nc13)OCCO2		1.58 µM (active)
COc1ccccc1N1CC(C(=O)Nc2nnc(SCC(=O)NCC3CCCO3)s2)CC1=O (stereo unspecified)	3.5%	
O=C(C1CC(=O)N(C2CCCC2)C1)N1CCN(c2cccc(C(F)(F)F)c2)CC1 (stereo unspecified)	0.458%	
Cc1ccccc1NC(=O)NNC(=O)OC(C)(C)C	-4.8%	
O=C(NCc1ccc(Cl)cc1)C(=O)NCC1CCCN1S(=O)(=O)c1cccs1 (stereo unspecified)	-4.01% [at 46.1 µM]	
Fc1ccccc1OCCCCn1cncn1	19.3%	
COC(=O)c1ccc(OC(=O)c2cnccn2)cc1	-6.27% [at 46.1 µM]	
CCOC(=O)N1CCN(C(=O)C(=O)Nc2sc3c(c2C#N)CC(C)(C)OC3)CC1	28.3% [at 46.1 µM]	
CCOc1ccc(CNC(=O)CCc2c(C)nn(-c3ccc(N4CCCCC4)nn3)c2C)cc1	-7.82% [at 46.1 µM]	
CN(C(=O)CSc1cccc[n+]1[O-])C1CCCCC1	11.1%	
Cc1cc(C)nc(Nc2n[nH]c(-c3ccccc3N)n2)n1		6.31 µM (active)
COc1cc(C(=O)Nn2c(CC(C)C)nc3ccccc3c2=O)cc(OC)c1OC	18.2%	
COc1ccc(-c2csc(NC(=O)CCCc3cccs3)n2)cc1	18%	
CCOc1ccc(/C=C(/C#N)c2nnc(N3CCOCC3)n2-c2ccccc2)cc1OC	0.0997% [at 46.1 µM]	
Cc1ccc(-c2nnc(-c3ccc(NC(=O)c4cccs4)cc3)o2)cc1		7.3 µM (active)
OC(COc1ccc2ccccc2c1)Cn1cncn1 (stereo unspecified)	0%	
CCOc1cc(N2CCOCC2)c(OCC)cc1NC(=O)COc1cccc2cccnc12		6.31 µM (active)
Cc1ccccc1N1CC(C(=O)Nc2nnc(SCCC3OCCO3)s2)CC1=O (stereo unspecified)	-10.4%	
Cc1cc(C)c2nc3nc(C)cc(C)c3c(N)c2c1		12.6 µM (active)
O=C(NCC(c1ccco1)S(=O)(=O)c1cccs1)c1ccc(F)cc1 (stereo unspecified)	-21.9% [at 46.1 µM]	
O=C(Nc1nc2ccc([N+](=O)[O-])cc2s1)c1ccc(S(=O)(=O)N2CCCc3ccccc32)cc1		12.6 µM (active)
Cc1nnc(SCC(=O)NCc2ccccc2)s1	-1.56%	
COc1ccc(NC(=O)c2ccc3nc(C(C)C)oc3c2)cc1OC	16.1% [at 46.1 µM]	
C/C(=N\NC(=O)COc1ccc(C)cc1[N+](=O)[O-])c1ccc2c(c1)OCCO2	-0.74%	
CC(=O)N/C(=C/c1ccc(Cl)cc1)C(=O)NCCc1c[nH]c2ccccc12	0.212%	

Compound	activity change, negative = inhibition	Potency
O=c1[nH]c(CN2CCOCC2)nc2cc(Cl)ccc12	-4.94% [at 46.1 µM]	
Cc1ccsc1C(=O)OCC(=O)c1cc(C)n(CC2CCCO2)c1C (stereo unspecified)		2.59 µM (active)
CCOC(=O)C1CCN(C(=O)C2CCCN(S(=O)(=O)c3ccc(OC)c(Cl)c3)C2)CC1 (stereo unspecified)	-4.15%	
CC12C=C(C=Cc3ccc(F)cc3)C(C)(C1)C(c1ccc(F)cc1)CC2=O (stereo unspecified)	-4.68% [at 14.3 µM]	
COc1cccc(CC(=NO)c2cccc(OC)c2)c1	-0.0231% [at 46.1 µM]	
CN(Cc1ccccc1)C(=O)CSc1nc2ccccc2[nH]1	12%	
CCOc1ccc(NC(=O)CN(Cc2ccccc2)S(=O)(=O)c2ccc(Cl)cc2)cc1	-13.1% [at 46.1 µM]	
Cc1ccc(OCCSc2nc3ccc(NC(=O)COc4ccc(C)cc4)cc3s2)cc1	6.03% [at 46.1 µM]	
Cc1ccccc1NC(=O)Cn1cc(C(=O)C2CC2)c2ccccc21	9.91% [at 46.1 µM]	
CCN(CC)S(=O)(=O)c1ccc(N(C)Cc2ccc(C(F)(F)F)cc2)nc1		4.47 µM (active)
CN(Cc1cnccn1)C(=O)c1cc(COc2cccc(C(F)(F)F)c2)on1	-6.31% [at 46.1 µM]	
O=C1c2ccccc2C(=O)C1C(=O)C1CC1	12.7% [at 46.1 µM]	
CCCCOc1ccc(-c2nnc(-c3ccco3)o2)cc1	-15.9%	
CCOC(=O)CN(Cc1ccc(OC)c(OC)c1)S(=O)(=O)c1ccc(OC)cc1	-21.2%	
O=C1C2C3C=CC(C3)C2C(=O)N1c1ncc([N+](=O)[O-])s1 (stereo unspecified)	4.2% [at 46.1 µM]	
CC(C)OC(=O)c1ccc(NCc2cc(O)ccc2O)cc1Cl		10 µM (active)
COc1ccc(C(=O)Nc2cccc(/C=C(/CCC(=O)O)c3nc4ccccc4s3)c2)cc1	14.6% [at 46.1 µM]	
CC(C)CN1CC(C)C(=O)N(c2ccccc2)C1=S (stereo unspecified)	16.6% [at 46.1 µM]	
COCCn1cnnc1SCC(=O)Nc1cccc(S(=O)(=O)N2CCCCC2)c1	-1.46%	
CCOC(=O)N1CCC(NC(=O)c2cnn(-c3cccc(C)c3)c2C2CCN(C(=O)OC(C)(C)C)CC2)CC1	8.41% [at 46.1 µM]	
O=C(NCC(c1ccco1)N1CCc2ccccc21)c1cccc(F)c1 (stereo unspecified)	-0.219%	
CCOc1ccc(-n2c(O)c(/C=N/Nc3nnc(C)c(=O)[nH]3)c3ccccc3c2=O)cc1	-1.29%	
Cn1nnc2cc(C(=O)NCCC3=CCCCC3)ccc21		8.91 µM (active)
CCOC(=O)c1ccc(NC(=O)c2ccc(NC(=O)C3CCCO3)cc2)cc1 (stereo unspecified)	-16.3% [at 46.1 µM]	
CCOC(=O)C1CCCN(C(=O)c2sc3nc(C)nc(N4CCOCC4)c3c2C)C1 (stereo unspecified)	0.0096%	
